Among all 48,000 compounds or so, about 13,000 (27%) showed an effect of 50% or more. Some of the results follow.

107 molecules from ChEMBL document CHEMBL3988442, “University of Dundee, Small-Polar-MMV Screening Library” (2021) can be followed below.

The subject of the experiment is Wolbachia pipientis. Put plainly: Anti-Wolbachia Cell-Based Screen. The experiment is classed as functional. Set-up: scale not given: in the data most compounds retested in dose-response had high values. Particulars: 5 µM.
Turning to `O=C(O)C(F)(F)F.OCCOCc1n[nH]c2c1CN(Cc1ccco1)C2`, the “Percent Effect” value is recorded as 3.715%. On to `Cn1cc(CNC2CC3(CCN(CC4CC4)CC3)c3ccccc32)cn1.O=C(O)C(F)(F)F.O=C(O)C(F)(F)F.O=C(O)C(F)(F)F` (configuration not stated), for which the “Percent Effect” value was -14.88%.

With `COc1ccc(OCCN(C)S(=O)(=O)N2CCOCC2)cc1`, the “Percent Effect” value is reported as -3.974%.

With `COc1cc(C)nc(N2CCN(C(=O)c3ccccc3C)CC2)n1`, the “Percent Effect” value is given as 2.606%. For `COCC1CN(C(=O)c2ccnnc2)Cc2ncnn2C1` (configuration not stated) the value was 0.09306%; for `CCCn1cc(Cl)c(C(=O)N2C[C@@H](O)[C@H](NC(C)=O)C2)n1`, 135.9%; for `COc1cc2ccn(CCCO)c(=O)c2cc1F`, -13.96%. In the case of `Cc1cn2c(CN(C)C(=O)c3cnc(N)c(Cl)c3)c(C)nc2s1`, the “Percent Effect” value is on record as 7.837%. For `CCCNC(=O)COc1cc(C)c2c(C)nn(-c3ccc(C)cc3)c2n1` the value was 109.7%; for `Cn1cc(C#N)cc1C(=O)NC1(C#N)CCSCC1`, -2.619%. In the case of `O=C(O)C(F)(F)F.O=C(O)C(F)(F)F.c1cnc(N2CCC3(CC2)CC(NCC2CC2)c2ccccc23)nc1` (configuration not stated) it was 1.529%. With `Cc1ccc(N2CC3(CCN(C(=O)c4ccoc4)C3)C2)nn1`, the “Percent Effect” value is 11.71%.

Regarding `OCC(CO)N1CCC(c2nccnc2Nc2cnccn2)CC1`, the “Percent Effect” value stood at 132.8%. In the case of `Cc1ccc(C2C3=C(COC3=O)Nc3[nH]nc(C)c32)cc1C` (configuration not stated) it was 8.246%; in that of `Cc1ccc(CN2CCCC3(COCCN(Cc4c[nH]nn4)C3)C2)s1.O=C(O)C(F)(F)F.O=C(O)C(F)(F)F` (configuration not stated), -11.68%; in that of `O=c1oc(-c2cccs2)nn1CC(O)c1ccccc1` (configuration not stated), 2.258%. With `CO[C@H]1CCN(c2nnc(C)s2)C[C@@H]1Cc1cccc(C)c1.O=C(O)C(F)(F)F`, the “Percent Effect” value is on record as 71.03%. For `COc1ccccc1C1(C(=O)N2CCN(CC(C)O)CC2)CC1` (configuration not stated) the value was -12.51%.

As for `COc1cccc(CNc2nnc(C(C)(C)C)o2)c1OC`, the “Percent Effect” value amounted to 92.71%. `CCc1n[nH]c(C(=O)NCCn2ccnc2C)c1C`: the “Percent Effect” value is on record as 12.68%. In the case of `CCc1nc(CN2CCCC(N(C)CCn3cncn3)C2)no1` (configuration not stated) it was 8.167%. Turning to `Cc1ccccc1C(=O)N1C[C@@H]2C[C@@H](C)O[C@@H]2C1`, the “Percent Effect” value is reported as -6.005%. In the case of `COc1cc(C)c(CNC(C)c2csc(C)n2)cc1OC` (configuration not stated) it was -9.97%; in that of `Cc1cccc(CN2CC3(CCN(C(=O)N(C)C)CC3)OCC2=O)n1.O=C(O)C(F)(F)F`, 105.7%. For the molecule `O=C(c1ccc(-n2cccn2)nc1)N1CCC(c2ccc(O)cc2)CC1`, the “Percent Effect” value stood at -5.1%. For `Cc1ccc2c(n1)N(CCN(C)C)CCN(C(=O)c1ccoc1)C2.O=C(O)C(F)(F)F.O=C(O)C(F)(F)F` the value was 2.564%; for `CNC(=O)c1cccnc1NCc1ccc(-n2cccn2)cc1`, -16.78%; for `CC(C)NC(=O)CCNC(=O)Nc1cnn(-c2ccccc2F)c1`, -8.567%. On to `CCC1=NN2C(=N)/C(=C\c3cccn3-c3ccc(Cl)cc3)C(=O)N=C2S1`, for which the “Percent Effect” value was found to be 96.44%. In the case of `COCC(=O)N1CCCC1c1ccnc(Nc2cnccn2)n1` (configuration not stated) it was -7.486%. In the case of `CCC(CC)c1cc(CNC(=O)N2CCCN(C(C)=O)CC2)on1` it was -7.46%; in that of `COc1cc(CNC(=O)Nc2cc(C(F)(F)F)c[nH]c2=O)ccn1`, -10.71%. In the case of `CNC(=O)[C@@H]1C[C@@H](N)CN1C(=O)CCSCc1ccccc1` it was -2.753%; in that of `CN(CC1CC1)c1ccc2ccc(C(=O)NCCc3ccccc3)cn12`, 99.05%. With `O=C(COc1ccc(F)cc1)N1CCO[C@H]2[C@@H](OCC3CC3)CC[C@@H]21`, the “Percent Effect” value is 107%.

`COc1ccc(OCc2nc(C(=O)NCCN3CCOCC3)co2)cc1`: the “Percent Effect” value came to -20.12%. For `COc1c(CNCc2ccc(C(=O)N(C)C(C)C)cc2)c(C)nn1C` the value was 196.4%. In the case of `COc1cc(C(N)=O)c(N(C)S(C)(=O)=O)cc1OC` it was -14.68%; in that of `O=C(C1CCCOC1)N1CCCCc2ccccc21` (configuration not stated), -3.66%; in that of `COCCCNC(=O)CCn1nc(C)c2ccccc21`, 5.056%. Regarding `Cc1ccccc1N1CCN(c2ccncn2)C(C)C1` (configuration not stated), the “Percent Effect” value is on record as 0.9098%. As to `COc1ccc(CNCc2cc(Br)c3c(c2)OCO3)cc1`, the “Percent Effect” value is reported as -3.854%.

As for `O=S(=O)(CCc1ccccc1)Cc1nc(C2CC2)no1`, the “Percent Effect” value was found to be 20.48%.

For the molecule `CC(C)c1nccn1CCCNC(=O)c1ccc(N(C)C)nc1`, the “Percent Effect” value is -4.813%.

Turning to `CCn1c(C)nnc1CN(C)C1CCN(CCS(=O)(=O)CC)C1` (configuration not stated), the “Percent Effect” value is recorded as 144.9%. As for `N#Cc1nccnc1N1CCN(CCOCc2ccccc2)CC1`, the “Percent Effect” value stood at 4.216%. In the case of `CCn1cc(CN2CCCn3nc(CNC(=O)N(C)C)cc3C2)cn1` it was 15.22%.

Turning to `Cc1nn(C)c(N(C)C)c1CNCCCN(C)S(C)(=O)=O`, the “Percent Effect” value amounted to -15.04%. As to `CC(C)OCCC1CCCCN1S(C)(=O)=O` (configuration not stated), the “Percent Effect” value is listed as 3.961%.

Consider `CN1CCN([C@@H]2CN(C(=O)c3cc4ccc(F)cc4[nH]3)C[C@H]2O)CC1`, for which the “Percent Effect” value came to 68.22%.

In the case of `Cc1nn(C)c(C)c1OCC(=O)NCc1cccc(CO)c1`, the “Percent Effect” value is given as -2.193%. Take `CC(C)(C)OC(=O)N1CCCCC1C(=O)NCc1cc[nH]n1` (configuration not stated): the “Percent Effect” value stood at -6.483%.

Consider `CCOC(=O)c1nc(CN2CCC(NC(=O)C(C)C)CC2)cs1`, for which the “Percent Effect” value is -9.152%. In the case of `NC(=O)c1csc(C(=O)N2CCCC(n3ccnc3)C2)c1` (configuration not stated) it was 4.502%; in that of `Cc1ccc(C)c(CNC(=O)NC(C)(C(=O)O)c2ccco2)c1` (configuration not stated), 3.789%.

With `CN(CCC(=O)N1CCCC(Cc2cccnc2)C1)Cc1cccnc1` (configuration not stated), the “Percent Effect” value was found to be 128.2%. Consider `O=C(c1cnc(NCc2cccnc2)c(Cl)c1)N1CCCCC1`, for which the “Percent Effect” value is given as 2.275%. In the case of `COCCC(=O)N(C)CCC1=CCN(C)CC1`, the “Percent Effect” value was 102.2%. For `CC(C(=O)N1CCCN(c2ncccc2C#N)CC1)n1ccnc1` (configuration not stated) the value was 9.037%.

For `Cc1ccc(CNC2(Cc3cc(-c4ccccc4)on3)COC2)o1`, the “Percent Effect” value is reported as -15.57%. Regarding `CCCc1cc(=O)[nH]c2nnc(SCC(=O)OC)n12`, the “Percent Effect” value is given as 10.3%. Turning to `CCC(CC)C(O)CNC(=O)Nc1cc(C)nn1C` (configuration not stated), the “Percent Effect” value was found to be 91.79%. With `Cc1cc(F)ccc1S(=O)(=O)N1C[C@@H](C)[C@@](C)(O)C1`, the “Percent Effect” value is recorded as 6.812%. In the case of `Cc1ccc2cc(C(=O)N3CCS(=O)(=O)CC3)[nH]c2c1` it was -4.814%; in that of `Cc1ccc(-c2nc(CN3CCCC3Cn3cc(C)cn3)no2)cc1` (configuration not stated), 3.147%. In the case of `COc1cccc([C@H]2CN(CCCS(=O)(=O)N(C)C)C[C@@H]2N)c1` it was -12.77%; in that of `Cc1c[nH]c(C2CCCN(Cc3ccccc3C(=O)O)C2)n1.O=CO` (configuration not stated), 102.4%. As to `Cc1cccc2[nH]c(C3CCN(C(=O)c4ccnn4C)CC3)nc12`, the “Percent Effect” value turned out to be 1.136%. On to `CN1CCN(CCNC(=O)C(OC2CCCC2)c2ccccc2)CC1` (configuration not stated), for which the “Percent Effect” value is -1.077%. Regarding `COc1ccc(C(C)NC(=O)Nc2nnc(C)s2)cc1OC` (configuration not stated), the “Percent Effect” value is on record as 6.701%. Turning to `COc1ccccc1CN1C(=O)O[C@@H]2CN(c3nc(C)cc(C)n3)C[C@@H]21`, the “Percent Effect” value was -8.092%.

Regarding `Cc1nc2ccccc2nc1CN(C)CC1CCCN1c1cccnn1` (configuration not stated), the “Percent Effect” value is 5.031%. Turning to `O=C(O)C(F)(F)F.O=c1ccc2c(n1CC1CC1)CCC(NCc1cccs1)C2` (configuration not stated), the “Percent Effect” value came out at 108.8%. For `Cl.c1cnc(N2CCCC(NCc3cccc4c3OCCO4)C2)nc1` (configuration not stated) the value was 11.77%; for `CC(C)CC(=O)NCCn1nc(C2CCNC2)c2cccnc21.Cl` (configuration not stated), 97.32%; for `N#Cc1cnn(C(=O)CCCOc2ccccc2Cl)c1N`, 5.085%. In the case of `CN(C)C(=O)CN1CCO[C@H]2CN(Cc3cccc(F)c3)C[C@H]21` it was 99.44%; in that of `c1ccc(CCCn2cc(-c3nc(CN4CCOCC4)no3)nn2)cc1`, -30.42%.

`CC(=O)N1CCCN(C(=O)c2cnn(-c3ccccc3Cl)c2)CC1`: the “Percent Effect” value stood at 140%. For `Cc1cc(C)n(CC2CN(CCc3ccncc3)CCO2)n1` (configuration not stated) the value was -8.109%; for `CCN1CCC(CNC(=O)c2cc(Cl)c[nH]2)CC1`, 93.05%. In the case of `CC(CNS(N)(=O)=O)c1ccc(F)c(F)c1` (configuration not stated) it was -14.37%; in that of `CCn1ccnc1C1CCN(c2ncnc3ccsc23)CC1`, -4.66%.

Turning to `CCOCC1CN(C(=O)CS(C)(=O)=O)Cc2cnn(C)c21.O=C(O)C(F)(F)F` (configuration not stated), the “Percent Effect” value was 16.84%.

Turning to `NC1CCN(C2CCN(c3ccc(-c4ccco4)cc3)CC2)CC1`, the “Percent Effect” value is -26.06%. For `CN(C)c1nc(N)nc(CSCCC(=O)Nc2ccc(F)cc2)n1`, the “Percent Effect” value came to -6.74%. In the case of `CCc1cc(NC2CCN(Cc3ccccc3F)CC2)n2nccc2n1` it was 21.54%; in that of `c1cn(CCNc2nc(NC3CC3)nc3c2CCNCC3)nn1`, -2.29%. With `c1ccc2[nH]c(C3CCN(Cc4nc(C5CC5)no4)CC3)cc2c1`, the “Percent Effect” value is recorded as 8.105%. As to `CSCCC(Nc1nc(C)cc(C)n1)C(=O)NC1CCCC1` (configuration not stated), the “Percent Effect” value is reported as 67.42%.

Regarding `COc1c(C2CCCN2C(=O)Cc2c(C)noc2C)c(C)nn1C` (configuration not stated), the “Percent Effect” value was -5.371%. For `CC(C)Nc1ncccc1C(=O)NCc1ncc[nH]1` the value was 7.716%. In the case of `Cn1ccc(CN2CCCN(c3nccs3)CC2)cc1=O` it was 11.25%; in that of `CC1=C(C(=O)N(C)Cc2noc3c2CCCC3)C(C)NC(=O)N1` (configuration not stated), 99.57%; in that of `O=C(NC[C@H]1OC[C@@H](NC2CCOCC2)[C@@H]1O)Nc1ccccc1`, 14.81%. Take `COc1c(CNCc2ccc(C(=O)N3CCCC3)cc2)c(C)nn1C.Cl`: the “Percent Effect” value amounted to 173.2%. Consider `CN1CC[C@]2(CN(CC3CCOC3)C[C@H]2c2ccccc2)C1=O.O=C(O)C(F)(F)F` (some centres not stated), for which the “Percent Effect” value is 100.2%. In the case of `CC[C@@H](c1ccccc1)n1c(C2CC2)n[nH]c1=O` it was 115.6%. `O=c1cc(CN(CCO)C2CC2)nc2ccc(Br)cn12`: the “Percent Effect” value was 3.193%. For `CN(C)C(=O)N1CCN(Cc2ccccc2)[C@@H]2CS(=O)(=O)C[C@@H]21` the value was -15.23%. In the case of `O=c1[nH]c(-c2ccncc2)ncc1-c1ccnc(NC2CCCCC2)n1` it was 85.21%. In the case of `CC(C(=O)NCc1ccc(F)cc1)N(C)CCN1CCOCC1` (configuration not stated) it was 8.931%; in that of `COC(=O)CCN(C)C(=O)c1csc(Cc2ccccc2F)n1`, 117.5%; in that of `CC(=O)Nc1nc(C(=O)NCCOc2ccccc2)cs1`, -21.48%. Take `CSCCC(=O)N1CCN(CC(C)(C)O)CC1`: the “Percent Effect” value is listed as -39.31%.

Take `N#CC(NC(=O)CCCOc1cccnc1)c1ccc(F)cc1F` (configuration not stated): the “Percent Effect” value is listed as 86.86%.

As to `COc1ccc(-c2nnc(C(C)N3CCC4(CC3)OCCO4)o2)cc1` (configuration not stated), the “Percent Effect” value is on record as -10.61%.
